Measurements from PubChem BioAssay AID756 (University of Pittsburgh Molecular Library Screening Center, 2007).
The list shows a part of the results.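 Rule for the calls: active = both duplicate runs show 50% or greater inhibition; inconclusive = only one duplicate run shows over 50% inhibition; inactive = both runs show under 50% inhibition.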

Assay: compound interference with Plk1 assay readout, artefact control for Plk1 kinase inhibitor project, biochemical, TR-FRET, compound added post-reaction (AID 756);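 note: 0% = DMSO max control and 100% = H-89 min control inhibited reaction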
Conditions: at 10 µM, hits give high values

Inhibition (interference), inactive:
COc1ccc(-c2nc(CS(=O)CC(=O)NCc3cccnc3)c(C)o2)cc1OC (stereo unspecified) -52.6%, O=C(Nc1cccc(F)c1)c1ccc(S(=O)(=O)N2CCCC2)cc1 -44.8%, CC1CN(c2cc(=O)n(Cc3ccc(F)cc3)c(=O)[nH]2)CC(C)O1 (stereo unspecified) -49.5%, CC1CSc2nnc(CCc3ccccc3)n21 (stereo unspecified) -58.9%, Cc1ccnc(N2C(=O)c3ccccc3C2Nc2ccc3c(c2)OCCO3)c1 (stereo unspecified) -50.1%, C[N+]1(CCNC(=O)/C=N/O)CCCCC1 -46.6%
